In PubChem BioAssay AID436 (Emory University Molecular Libraries Screening Center, 2006) one finds activity remaining (% of control) data, which are given here for eight molecules.

In all, about 72,000 compounds went through this assay and about 350 (0.49%) were called active.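 Rule for the calls: active = activity remaining at or below 50% of control, provided the compound also passes the data quality filters; inactive = the rest, including low values that fail the filters.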 The full list was thinned out, with actives kept by preference.

Sequence of Ubiquitin carboxyl-terminal hydrolase BAP1 (Homo sapiens) (Q92560 whole entry, looked up): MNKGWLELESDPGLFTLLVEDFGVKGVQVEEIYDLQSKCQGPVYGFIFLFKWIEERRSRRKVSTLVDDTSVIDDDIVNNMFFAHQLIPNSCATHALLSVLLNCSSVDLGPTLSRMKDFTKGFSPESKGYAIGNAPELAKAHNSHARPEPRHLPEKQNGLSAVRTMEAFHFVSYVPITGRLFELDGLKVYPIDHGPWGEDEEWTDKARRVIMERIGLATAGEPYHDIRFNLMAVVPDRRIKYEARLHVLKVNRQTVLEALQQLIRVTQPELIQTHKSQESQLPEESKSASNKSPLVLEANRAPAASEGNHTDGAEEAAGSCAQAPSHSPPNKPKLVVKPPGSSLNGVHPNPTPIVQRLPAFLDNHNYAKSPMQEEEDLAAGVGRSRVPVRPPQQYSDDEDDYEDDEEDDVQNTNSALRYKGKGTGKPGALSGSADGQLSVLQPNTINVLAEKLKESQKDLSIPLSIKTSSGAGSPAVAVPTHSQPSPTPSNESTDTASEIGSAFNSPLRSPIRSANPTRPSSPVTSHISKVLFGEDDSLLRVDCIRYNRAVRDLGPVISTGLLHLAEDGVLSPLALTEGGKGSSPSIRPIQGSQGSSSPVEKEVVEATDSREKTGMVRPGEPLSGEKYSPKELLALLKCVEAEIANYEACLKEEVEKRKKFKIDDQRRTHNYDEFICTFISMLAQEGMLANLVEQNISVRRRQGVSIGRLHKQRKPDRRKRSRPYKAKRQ

The assay has as its target Ubiquitin carboxyl-terminal hydrolase BAP1 (Homo sapiens) (UniProt Q92560). Briefly: inhibitors of BAP1 deubiquitinase, primary screen, biochemical, Ub-AMC fluorescence, kinetic (AID 436).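 Note: 100% = DMSO wells rate and 0% = substrate alone blank rate.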 As to conditions: recombinant BAP1, Ub-AMC hydrolysis fluorescence kinetic; at 20 µM; hits give low values.
As to `CCCCCn1c(=O)c(C(=O)NCc2ccccn2)c(O)c2ccccc21`, the activity remaining (% of control) is 39.6% (active).

`CCCCC[n+]1ccc(-c2cc[n+](CCCCC)cc2)cc1`: the activity remaining (% of control) was 101% (inactive).

On to `CC(=O)c1c(O)c(C)c(O)c(Cc2c(O)c3c(c(C(=O)/C=C/c4ccccc4)c2O)OC(C)(C)C=C3)c1O`, for which the activity remaining (% of control) was 14.8% (active).

As for `C=CCN1CCC2(C)c3cc(O)ccc3CC1[C@@H]2C` (stereo partly drawn), the activity remaining (% of control) was 96.1% (inactive).

Turning to `COc1ccccc1OC(=O)c1ccc(C)c(S(=O)(=O)N2CCOCC2)c1`, the activity remaining (% of control) was 104% (inactive).

Consider `Cc1ccc(Cn2c(C)c3cnn(CC(=O)N4CCC5(CC4)OCCO5)c(=O)c3c2C)cc1`, for which the activity remaining (% of control) is 105% (inactive).

As for `O=C(O)C1C2CCC(O2)C1C(=O)O` (stereo not drawn), the activity remaining (% of control) is 97.4% (inactive).

As to `O=C1c2ccccc2C(=O)N1Cc1nc2ccccc2c(=O)n1-c1nccs1`, the activity remaining (% of control) is 84.5% (inactive).
